Inconclusive results are not listed. The source made the active and inactive calls. How the source made its calls: active means hit-call score of the fitted dose curve at least 0.9, where 1 is the maximum; inconclusive means response in the unintended direction; inactive means score below 0.9.
Biological target: Glucocorticoid receptor (Homo sapiens) (UniProt P04150)
Assay: ATG_GR_TRANS: Attagene TRANS-FACTORIAL HepG2 Assay for human Glucocorticoid Receptor (GR) (AID 2282978);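 further: activators score as hits since higher reporter transcript over DMSO is fitted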
Conditions: HepG2 Attagene TRANS GR reporter, mRNA transcription
Procedure: ATG_TRANS is a cell-based, multiplexed-readout assay that uses HepG2, a human liver cell line, with measurements taken at 24 hours after chemical dosing in a 24-well plate.ATG_GR_TRANS is one of 30 assay component(s) measured or calculated from the ATG_TRANS assay. It is designed to make measurements of mRNA induction, a form of inducible reporter, as detected with fluorescence intensity signals by Reverse transcription polymerase chain reaction (RT-PCR) and Capillary electrophoresis technology.Data from the assay component ATG_GR_TRANS was analyzed into 1 assay endpoint. This assay endpoint, ATG_GR_TRANS, was analyzed in the positive analysis fitting direction relative to DMSO as the negative control and baseline of activity. Using a type of inducible reporter, measures of mRNA for gain-of-signal activity can be used to understand the reporter gene at the transcription factor-level as they relate to the gene NR3C1. Furthermore, this assay endpoint can be referred to as a primary readout, because this assay has produced multiple assay endpoints where this one serves a reporter gene function. To generalize the intended target to other relatable targets, this assay endpoint is annotated to the nuclear receptor intended target family, where the subfamily is steroidal.
Human liver HepG2 cells are transiently transfected with multiple reporter transcription units (MRTUs) in 6-well plates using FuGene 6 reagent (Roche; 3 ml FuGene/1 mg DNA). The MRTU constructs are regulated by a cis-regulating element (promoter). […] A major difference between the CIS and TRANS system is that in CIS activities of endogenous TFs are measured, whereas the TRANS assay evaluates changes in activities of exogenous, chimeric NR-Gal4 proteins. […] At the end of 24 hour incubation, total RNA was isolated using TriZol reagent (Invitrogen). The isolated RNA is then reverse-transcribed using oligo(dT) primer and Mo-MLV reverse transcriptase (Invitrogen) with DNAse I (Ambion) treatment for 30 min. The one-tenth of the produced cDNA was amplified by PCR using Taq DNA polymerase (Invitrogen) and two reporter sequence-specific primers. The PCR products were fluorescently labeled by primer extension with 6-arboxyfluorescein (6-FAM) 5'-labeled reporter sequence-specific primer (2 min at 95 C, 20 s at 68 C and 10 min at 72 C) and these products were digested with 5U of HpaI (New England Biolabs) for 2h at 37 C. The fragments were purified using Qiaquick PCR columns (Qiagen), analyzed on an ABI 3130xL genetic analyzer (Applied Biosystems) with peak positions identified by using a set of X-rhodamine (ROX)-labeled MapMarker1000 molecular weight standards (BioVentures). The raw capillary electrophoresis data was processed using Attagraph software (Attagene).

Glucocorticoid receptor (Homo sapiens), sequence (P04150 whole entry, looked up): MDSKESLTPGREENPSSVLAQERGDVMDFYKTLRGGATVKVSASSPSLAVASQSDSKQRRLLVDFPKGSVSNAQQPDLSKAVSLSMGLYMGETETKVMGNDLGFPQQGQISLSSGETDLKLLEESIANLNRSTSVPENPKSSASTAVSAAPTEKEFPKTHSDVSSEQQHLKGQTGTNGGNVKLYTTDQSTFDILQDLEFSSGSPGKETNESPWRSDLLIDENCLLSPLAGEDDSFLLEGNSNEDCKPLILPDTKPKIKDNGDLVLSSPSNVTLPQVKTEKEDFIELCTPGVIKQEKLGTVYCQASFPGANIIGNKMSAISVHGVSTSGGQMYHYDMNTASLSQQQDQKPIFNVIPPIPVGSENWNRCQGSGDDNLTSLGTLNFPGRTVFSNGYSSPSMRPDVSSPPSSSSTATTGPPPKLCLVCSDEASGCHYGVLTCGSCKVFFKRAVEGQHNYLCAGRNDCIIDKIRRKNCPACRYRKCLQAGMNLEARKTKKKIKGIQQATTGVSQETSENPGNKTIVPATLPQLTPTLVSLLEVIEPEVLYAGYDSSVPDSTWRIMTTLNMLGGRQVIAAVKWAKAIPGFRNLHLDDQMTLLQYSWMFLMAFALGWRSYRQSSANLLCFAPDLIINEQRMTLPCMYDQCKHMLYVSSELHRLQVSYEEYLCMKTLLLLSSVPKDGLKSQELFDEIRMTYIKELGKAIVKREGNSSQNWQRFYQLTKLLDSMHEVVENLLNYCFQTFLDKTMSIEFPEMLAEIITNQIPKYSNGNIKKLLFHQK

outcome, inactive:
CC(C)c1ccc(C=O)cc1
O=C1CCCCCCCCCCCCCCCO1
c1ccc2c(c1)ccc1cc3c(ccc4ccccc43)cc12
CC(C)C1=CC2=CC[C@@H]3[C@](C)(CCC[C@@]3(C)C(=O)O)[C@H]2CC1
CCC(CC)C(=O)O
CCOC(=O)Cc1cccc2ccccc12
O=c1[nH]c(=O)c2[nH]c(=O)[nH]c2[nH]1
C=CCOc1c(Br)cc(Br)cc1Br
Oc1ccc(Cl)cc1Cc1cc(Cl)ccc1O
CC(=O)OC(C)C
O=C1CCCC1
O=[N+]([O-])c1ccc(CO)cc1
C=CC=CC=CCCCCC
CCCCCCCCC(=O)OCC
CCCCCC/C=C\CCCCCCCC(=O)O
Nc1ccc(N=Nc2ccccc2)c(N)n1
CCCOC(=O)CCCCC(=O)OCCC
CC(=O)OCCC1CCCCC1
CCN(CC)c1ccc(C(=O)c2ccccc2C(=O)O)c(O)c1
CC1OC1C1CCC2(C)OC2C1 (stereo not given)
CC(C)(C)c1ccc(N)cc1
CC1(C)[C@H]2CC[C@]1(C)C(=O)C2
Cc1cc(C)c(C(=O)O)c(C)c1
SCCc1cnccn1
CCCCCCCC[N+](C)(CCCCCCCC)CCCCCCCC
CCOC(F)(F)C(F)(F)C(F)(F)C(F)(F)F
c1ccc(-c2ccccn2)nc1
CC(=O)NS(=O)(=O)c1ccc(N)cc1
O=C1c2ccccc2C(=O)C1c1nc2ccccc2c(Br)c1O
O=C1CCC(=O)N1Cl
CCc1nccnc1C
C=C(C)CCO
NNC(=O)c1cccc(C(=O)NN)c1
CCN(CCC#N)c1ccc(N=Nc2c(Cl)cc([N+](=O)[O-])cc2Cl)cc1
Cc1cccc(N(C)C(=S)Oc2ccc3ccccc3c2)c1
CO[Si](CCC1CCC2OC2C1)(OC)OC (stereo not given)
C=CC(=O)OCCOC1C2CCC1C1CC=CC12 (stereo not given)
FC(F)(F)C(=NOCC1OCCO1)c1ccc(Cl)cc1
Nc1ccc(Oc2ccc(N)c(N)c2)cc1
O=c1c2ccccc2oc2ccccc12
